According to PubChem BioAssay AID720504 (National Center for Advancing Translational Sciences (NCATS), 2013):
Hit rate of the full screen: of about 360,000 compounds, about 10,000 (2.8%) were called active. Not shown: some 4% with an inconclusive outcome. This excerpt belongs to a sample that is enriched for actives. Unmarked numbers belong to inactive results. Calls follow the shape of the dose curve; as a rule, active = well fitted inhibition curve with a large enough effect; inconclusive = small, poorly fitted or top-dose-only effect; inactive = flat fitted curve, though single readings scatter.

Each compound was assayed against Serine/threonine-protein kinase PLK1 (Homo sapiens) (UniProt P53350) (assay: qHTS for Inhibitors of PLK1-PDB (polo-like kinase 1 - polo-box domain): Primary Screen). Details: Plk1 PBD binding of FITC phosphopeptide, fluorescence polarization.
% is scaled to controls: 0 for no effect and ±100 for the full control effect; potency is read from the fitted curve at half-maximal effect.
Also: nearly all actives have a fitted effect of over 65% in size.
For max response, negative = inhibition in this document: series mostly up to about 57 µM.

Sequence of Serine/threonine-protein kinase PLK1 (Homo sapiens) (P53350 whole entry, looked up, the tested form may be a part): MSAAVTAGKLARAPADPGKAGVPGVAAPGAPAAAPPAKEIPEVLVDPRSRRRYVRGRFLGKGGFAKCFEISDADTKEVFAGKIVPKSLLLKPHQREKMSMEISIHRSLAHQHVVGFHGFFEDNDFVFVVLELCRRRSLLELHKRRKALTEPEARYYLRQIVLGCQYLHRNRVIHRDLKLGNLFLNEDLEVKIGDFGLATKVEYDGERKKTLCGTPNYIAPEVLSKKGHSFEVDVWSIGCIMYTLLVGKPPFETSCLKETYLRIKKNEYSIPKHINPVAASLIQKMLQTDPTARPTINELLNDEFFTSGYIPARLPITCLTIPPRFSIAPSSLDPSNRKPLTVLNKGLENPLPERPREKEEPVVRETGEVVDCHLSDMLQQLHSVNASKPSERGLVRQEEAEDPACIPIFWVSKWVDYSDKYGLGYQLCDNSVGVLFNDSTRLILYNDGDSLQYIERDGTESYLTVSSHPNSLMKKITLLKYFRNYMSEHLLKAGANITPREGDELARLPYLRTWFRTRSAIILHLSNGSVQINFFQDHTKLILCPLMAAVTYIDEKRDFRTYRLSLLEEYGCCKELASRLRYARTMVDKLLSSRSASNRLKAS

| SMILES | max response, negative = inhibition [%] | Potency |
| --- | --- | --- |
| O=C(CSc1ncn[nH]1)Nc1ccc(Br)cc1Br | -1.62 | – |
| O=C(NCc1ccco1)c1cccc(-c2ccc3nncn3c2)c1 | 6.92 | – |
| Cc1ccc(C)c(S(=O)(=O)N2CCN(C(=O)Nc3ccccc3)CC2)c1 | -2.91 | – |
| Cc1ccc(-c2ccc(/C=C(\C#N)C(N)=S)o2)c([N+](=O)[O-])c1 | – | 26.7 µM (active) |
| CCCCCn1nnnc1-c1nc2cc3ccccc3cc2[nH]c1=O | -6.28 | – |
| Cc1ccc(C(NC(=O)C2CCN(CCOc3ccc(Cl)cc3Cl)CC2)c2ccccn2)cc1 (centres undefined) | -11.3 | – |
| Cc1nc2c(OCC(=O)C(C)(C)C)cccn2c1N(C)Cc1cccs1 | -10 | – |
| CC1CCN(S(=O)(=O)c2ccc(S(=O)(=O)NCc3cccnc3)cc2)CC1 | -9.09 | – |
| O=C(CNC(=O)N1CC(=O)Nc2ccccc21)Nc1ccc(Br)cc1F | -4.26 | – |
| O=C(c1ccc(F)cc1)N1CCC(n2nnc3ccccc32)CC1 | -7.84 | – |
| CN(Cc1cn(Cc2ccc(C(F)(F)F)cc2)nn1)C1CN(Cc2cn(Cc3ccc(C(F)(F)F)cc3)nn2)S(=O)(=O)C1 (centres undefined) | -2.76 | – |
| COc1ccc(C(=O)NCC2CCCO2)cc1S(=O)(=O)NCc1ccc(Cl)cc1 (centres undefined) | -11.7 | – |
| Cc1ccc(-n2c(Cc3cccs3)nnc2SCC(=O)OC(C)C)cc1 | -2.98 | – |
| CC1(C(=O)NS(=O)(=O)c2ccccc2)CCN1C(=O)c1ccccc1 (centres undefined) | -4.3 | – |
| CC(=O)Nc1cccc(-c2cc(NC(C)=O)c3ncc(-c4ccccc4)n3c2)c1 | -16.7 | – |
| NC(c1csc(NC(=O)Nc2ccccc2Oc2ccccc2)n1)c1ccccc1Cl (centres undefined) | 0.513 | – |
| C[C@@H]1CN([C@@H](C)CO)S(=O)(=O)c2ccc(C#Cc3cccc(F)c3)cc2O[C@H]1CN(C)S(=O)(=O)c1cn(C)cn1 | -28.6 | – |
| CCOc1ccc(/C=N/NC(=O)CSc2ccccn2)cc1O | -2.2 | – |
| CCOC(=O)C1CCN(CC(=O)Nc2ccc(OC)c(S(=O)(=O)N3CCCCC3)c2)CC1 | 3.48 | – |
| COC(=O)C1=C(C)N(C)C(=S)NC1c1ccccc1 (centres undefined) | -7.92 | – |
| CCN(C(=O)Nc1cccc2ccccc12)c1ccccc1 | -4 | – |
| Cc1cc(N2C(=O)C(O)=C(C(=O)c3ccc(C)o3)C2c2ccc(OCc3ccccc3)cc2)no1 (centres undefined) | – | 21.2 µM (active) |
| COc1ccc(Cl)cc1-n1c(=S)sc2c(=O)n(-c3ccc(F)cc3)c(SCC(=O)O)nc21 | – | 23.8 µM (active) |

| SMILES | max response, negative = inhibition [%] | Potency |
| --- | --- | --- |
| COc1cc(NC(=O)CSC(=S)N2CCCC2)c(OC)cc1Cl | -15.5 | – |
| CCOc1ccc(N2CC(C(=O)NCc3ccccn3)CC2=O)cc1 (centres undefined) | 6.65 | – |
| CCOc1cc(C(=S)N2CCOCC2)ccc1OS(=O)(=O)c1ccc(Br)cc1 | -16.5 | – |
| O=C(O)c1ccccc1CSc1nc2ccccc2s1 | – | 8.44 µM (active) |
| CC1(C(=O)NS(=O)(=O)C2CC2)CCCN(C(=O)CSc2ccccc2)C1 (centres undefined) | -7.19 | – |
| COC(=O)c1ccc2nc(-c3ccc(C)cc3)c(Cc3ccc(OC)cc3C)n2c1 | -3.95 | – |
| COc1ccc(C(c2nnnn2C2CCCC2)N2CCN(C/C=C/c3ccccc3)CC2)cc1 (centres undefined) | -9.92 | – |
| O=C(CCC1CCCN(C(=O)Cc2ccc(F)cc2)C1)N1CCN(c2ccccn2)CC1 (centres undefined) | 2.42 | – |
| CCOc1cc(C(=S)N2CCOCC2)ccc1O | – | 7.52 µM (active) |
| CC(C)c1ccc(CC(=O)N2CCC2(C)C(=O)NS(=O)(=O)c2ccc(C(C)(C)C)cc2)cc1 (centres undefined) | -5.51 | – |
| OCCc1ccc(NCCc2ccco2)cc1 | -4.52 | – |
| O=C(c1ccc(Cl)c(S(=O)(=O)N2CCCCC2)c1)N1CCCCCC1 | -9.42 | – |
| COc1ccc(CNC(=O)CSc2n[nH]c(N)n2)cc1OC | -18.3 | – |
| Cc1ccccc1N1CC(C(=O)Nc2nnc(SCCC3OCCO3)s2)CC1=O (centres undefined) | – | 21.2 µM (active) |
| Cc1ccc(NC(=O)Cc2nnc(SCC(=O)Nc3nncs3)n2C)cc1 | -3.59 | – |
| O=C(C1CC(=O)N(c2ccc(F)cc2)C1)N1CCN(c2ccccc2)CC1 (centres undefined) | – | 18.9 µM (active) |
| CC(=O)Nc1c(-c2ccc(C)cc2)nc2ccc(Cl)cn12 | -2.35 | – |
| COc1cc(-c2n[nH]c(=S)n2Cc2ccccc2)cc(OC)c1OC | -6.45 | – |
| CCN(C(=O)CSc1cccc[n+]1[O-])c1ccccc1 | 4.89 | – |
| C=CCN1CCN(c2ccncc2S(=O)(=O)N2CCN(C)CC2)CC1 | -10.5 | – |
| O=C(Nn1c(SCc2ccc([N+](=O)[O-])cc2)nc2ccccc2c1=O)c1ccc(F)cc1 | -14.4 | – |
| COc1ccccc1Cc1c(-c2ccc(Cl)cc2)nc2c3ccccc3ccn12 | -5.7 | – |
| Brc1ccc(-c2nn[nH]n2)cc1 | – | 23.8 µM (active) |

| SMILES | max response, negative = inhibition [%] | Potency |
| --- | --- | --- |
| COC(=O)c1ccc(/C=C2/C(=O)Oc3ccccc32)cc1 | -0.125 | – |
| COc1ccccc1NC(=O)[C@H](COCc1ccccc1)NC(=O)OC(C)(C)C | -12.1 | – |
| CN(CCc1ccccn1)C(=O)c1ccc(OC2CCN(Cc3ccccn3)CC2)cc1 | 5.54 | – |
| O=C(O)c1ccccc1NC(=O)c1ccccc1-c1ccccc1C(=O)O | -6.65 | – |
| CC(=O)Nc1ccccc1NC(=O)c1cc(C)cc(C)c1 | – | 9.47 µM (active) |
| COc1ccc(-c2cc(=O)oc3cc(OCC(=O)N[C@@H](Cc4c[nH]c5ccccc45)C(=O)O)ccc23)cc1 | -6.27 | – |
| Cc1cccc(CS(=O)(=O)c2ncc(Cl)c(C(=O)Nc3ccc(F)cc3)n2)c1 | – | 16.8 µM (active) |
| O=C(NCCc1cccc(F)c1)C1CC(O)CN1C(=O)Nc1ccccc1 (centres undefined) | -1.53 | – |
| Cc1ccc(-c2nn(-c3ccccc3)cc2C(=O)Nc2cccc(S(=O)(=O)N3CCOCC3)c2)cc1 | -5.73 | – |
| CC(C)CN1CCC1(C)C(=O)Nc1ccc(OC(F)F)cc1 (centres undefined) | -0.833 | – |
| CCCCOCCCNC(=O)C[C@@H]1C[C@@]2(C(=O)OC)CCCCC=C2N(CCC2=CCCCC2)C1=O | 1.64 | – |
| Cc1cc(NC(=O)c2ccccc2C)no1 | -3.17 | – |
| N#CCCN(C(=O)Nc1ccc(Cl)c(Cl)c1)C1CCCCC1 | 9.26 | – |
| COc1cccc(CNC(=O)CN(C)S(=O)(=O)c2ccc3c(c2)c(=O)n(C)c(=O)n3C)c1 | -6.18 | – |
| O=C(NCCN1CCOCC1)/C(=C/c1ccc(F)cc1)NC(=O)c1ccccc1 | -12.8 | – |
| Cc1ccccc1S(=O)(=O)N1[C@@H](c2cccc(Cl)c2)C(C(=O)OC(C)(C)C)=CC[C@H]1c1ccc(Cl)cc1 | -12.6 | – |
| Cc1cc(C)c(C=NNc2nc3c([nH]2)c(=O)n(C)c(=O)n3C)c(C)c1 | -11.3 | – |
| CCc1c(C)sc(NC(=O)c2cccs2)c1C(N)=O | – | 4.74 µM (active) |
| CC(=O)Nc1ccc(S(=O)(=O)Oc2ccc(Br)cc2C(=S)N2CCOCC2)cc1 | -17.8 | – |
| CN(CCc1ccccc1)c1ccc([N+](=O)[O-])cn1 | -3.04 | – |
| CC1(C(=O)NS(=O)(=O)c2cccc(F)c2)CCN1C(=O)Cc1cc(F)ccc1F (centres undefined) | 1.7 | – |
| CCOc1cc(/C=C2\C(=N)N3N=C(C)SC3=NC2=O)ccc1OCCOc1ccccc1 | -10.7 | – |
| CCOC(=O)[C@]12CCCC=C1N(Cc1cccc3ccccc13)C(=O)[C@H](CC(=O)NCC13CC4CC(CC(C4)C1)C3)C2 | -3.19 | – |

| SMILES | max response, negative = inhibition [%] | Potency |
| --- | --- | --- |
| CCNC(=S)Nc1ccc2c(c1)c(=O)n(C)n2Cc1ccc(Cl)cc1 | – | 21.2 µM (active) |
| COc1ccc(NC(=O)N(C)C[C@@H]2OCc3cn(nn3)CCCC(=O)N([C@H](C)CO)C[C@H]2C)c(OC)c1 | -13 | – |
| CC(=O)C[C@@H]1OC[C@H](C)N1S(=O)(=O)c1ccc(C)cc1 | -5.26 | – |
| CC(C)OCCCNC(=O)CN1C(=O)/C(=C/c2ccccc2F)Oc2ccccc21 | – | 26.7 µM (active) |
| O=C(NC1CCCC1)C1c2ccccc2OCC(=O)N1CC(F)(F)F (centres undefined) | -3.82 | – |
| CN(C)C(CNC(=O)c1cc(Br)c(Br)s1)c1ccco1 (centres undefined) | -5.95 | – |
| CCOc1ccc(S(=O)(=O)N2CCN(C(=S)NCC3CCCO3)CC2)cc1 (centres undefined) | 1.52 | – |
| CCOC(=O)C1(CCOC)CCN(Cc2cc3ccccc3s2)CC1 | – | 10.6 µM (active) |
| CCOC(=O)C1=CC[C@@H](c2ccncc2)N(S(=O)(=O)c2ccc(C)cc2)C1 | -3.59 | – |
| CN(C)CCNC(=O)c1ccc(-c2cn3c(-c4ccc(Oc5ccccc5)cc4)cnc3cn2)cc1 | -16.6 | – |
| Cc1ccc(Cn2cc(CN3CC(N4CCN(C)CC4)CS3(=O)=O)nn2)cc1 (centres undefined) | -1.82 | – |
| COc1ccc(/C=N/N=C2/C(=O)Nc3ccccc32)cc1O | – | 23.8 µM (active) |
| CCOC(=O)c1sc(=NC(=O)c2ccc(Br)cc2)n(C)c1C | -3.76 | – |
| CCCN1CCN(CCCNC(=O)CN2C(=O)COc3ccccc32)CC1 | -2.49 | – |
| COC(=O)c1c(C)c(C)nc(N)c1C#N | -3.28 | – |
| COC(=O)c1ccc2nc(-c3ccc(Cl)cc3)c(Cc3cccc(F)c3)n2c1 | 1.38 | – |
| CC1(C)OC(=O)C2=C(C[C@@H](C3CCCC3)O[C@@H]2c2ccc(Cl)cc2)O1 | 2.05 | – |
| FC(F)(F)C1CCCN(c2nsc3ccccc23)C1 (centres undefined) | – | 1.5 µM (active) |
| O=C(Nc1cc(Br)ccc1F)c1nc[nH]c1C(=O)NCc1ccccc1 | -13.2 | – |
| CN(C)C(CNC(=O)c1cccc(S(=O)(=O)N2CCc3ccccc3C2)c1)c1ccccc1 (centres undefined) | -5.08 | – |
